Many of the other results were omitted from the sample, so hits are more common in it than they were.
TTR transcr act: activators of transthyretin transcription; SH-SY5Y TTR promoter Gaussia luciferase, luminescence; 100% = recombinant luciferase protein wells; activation, % at 16.7 µM; hit rate 1.3% among 92,000; AID 1117267;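 active = activation above the mean of all tested compounds plus 3 SD, cut at about 9.5% in these data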;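 note: cells exposed to compounds for one day before reading; 0% = median of all test compound wells on the plate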
TTR inh HuH7: decreases TTR transcription in HuH7 cells in activator counter-screen; shares compounds with TTR transcr act; HuH7 TTR promoter-Gaussia luciferase reporter, luminescence; inhibition, % at 16.7 µM; hit rate 4% among 1,100; AID 1117279;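 active = average inhibition above the solvent-only control wells' mean plus 3 SD, cut at about 15% in these data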;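 note: 0% = cells with DMSO only and 100% = cells with inhibitor control FD; inhibitors lower well luminescence so higher value means more inhibition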
TTR up confirm: human TTR transcription activation, confirmation. shares compounds with TTR transcr act. SHSY5Y TTR promoter Gaussia luciferase, luminescence; 100% = purified Lucia enzyme wells, no cells. activation, % at 16.7 µM. 1,100 tested, under 10 active;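 active = mean activation above a set limit taken from the earlier primary screen, cut at about 11% in these data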;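 note: 0% = DMSO-treated cells and 100% = recombinant Lucia luciferase without cells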
Numbers without * were called inactive.

SMILES | TTR transcr act | others
CCOC(=O)C1(Cc2ccc(OC)cc2)CCN(C(=O)c2cncs2)CC1 | 9.7* | TTR inh HuH7=-2.4;TTR up confirm=-0.2
CCOC(=O)CC1C(=O)NCCN1C(=O)Nc1ccccc1 (stereo not given) | 17.7* | TTR inh HuH7=-5.2;TTR up confirm=-0.7
CC1SC(c2ccccc2Cl)NC1=O (stereo not given) | 10.8* | TTR inh HuH7=-3.9;TTR up confirm=-0.4
C=CCN1CC(COCCCC)Oc2ccc(Cl)cc2S1(=O)=O (stereo not given) | 4.9
Cc1cccc(OCC(=O)NC2CCCc3ccccc32)c1C (stereo not given) | 0.1
CCOc1ccccc1NC(=O)CN(C)S(=O)(=O)c1ccc2[nH]c(=O)oc2c1 | 12.4* | TTR inh HuH7=-20.9;TTR up confirm=-0.1
COCC(C)n1c(C)cc(C(=O)COC(=O)c2ccc3ncsc3c2)c1C (stereo not given) | 0.3
NC1=NC(=O)C(CC(=O)NCc2ccccc2)S1 (stereo not given) | 5.6
CCN1CCN(Cc2ccc(NC(=O)c3ccc(C)c(NC(=O)c4nccn4C)c3)cc2C(F)(F)F)CC1 | 10.6* | TTR inh HuH7=-15.0;TTR up confirm=-0.5
CN1CC(O)([C@H](Cc2ccccc2)NC(=O)OC(C)(C)C)OCC1C(=O)NCc1cccc2ccccc12 (stereo not given in full) | -3.9
O=C(NNC(=O)c1cnccn1)c1ccc(Cl)cc1 | -2.3
COC(=O)C[C@H]1CC[C@@H]2[C@H](COc3ccc(NC(=O)c4cccc(F)c4)cc3C(=O)N2C)O1 | -1.1
Cc1cccc2c3nc4ccccc4nc3n(C)c12 | -0.5
C[C@H](CO)N1C[C@H](C)[C@H](CN(C)S(C)(=O)=O)Oc2c(cccc2N(C)C)C1=O | -1.6
Cc1cccc(C)c1-n1nnnc1C1(C)CCC(=O)N1CC1CCCCC1 (stereo not given) | 0.2
O=C(CSc1nnc(NC(=O)c2ccco2)s1)Nc1ccc(F)cc1 | 1.5
Clc1ccc(-c2cn(-c3ccc(Cl)cc3)c3[n+]2CCCCC3)cc1 | -2.1
C[C@H]1[C@@H](O)CC[C@@]23CCCN2C(=O)CCC[C@@H]13 | 0.8
FC(F)(F)c1ccc(Cn2ccc3ccc(-c4ccc5ccn(Cc6ccc(C(F)(F)F)cc6)c5c4)cc32)cc1 | -0.3
Cc1cccc(NC(=O)C2CCN(S(=O)(=O)c3ccc4c(c3)C(C)(C)C(=O)N4C)CC2)c1C | 3.6
O=[N+]([O-])c1cccc(-c2noc(-c3ccco3)n2)c1 | 11.8* | TTR inh HuH7=14.6*;TTR up confirm=-1.4
O=C(COC(=O)c1ccc(CO)cc1)Nc1ccc2ccccc2c1 | -0.6
COc1ccc(Oc2ccc(N/C=C3\CCCC3=O)cc2)cc1 | 0.3
CCOC(=O)c1ccc(NC(=O)c2cccc(C)c2[N+](=O)[O-])cc1 | 1.0
O=C(NCCc1csc(-c2cccnc2)n1)c1ccccc1Br | 18.1* | TTR inh HuH7=-17.1;TTR up confirm=0.7
SMILES | TTR transcr act | others
Cn1nccc1C(=O)N/N=C/c1cccnc1 | -1.6
C[N+](C)(C)CCCNC(=O)c1ccc(/C=N/O)nc1 | 20.1* | TTR inh HuH7=-7.3;TTR up confirm=1.5
O=C(O)c1ccc(N2CC3CC(C2)c2cccc(=O)n2C3)c(NC(=S)Nc2ccc(Cl)cc2Cl)c1 (stereo not given) | 10.6* | TTR inh HuH7=-3.9;TTR up confirm=0.1
C[C@H]1[C@@H](NC(=O)c2cccc(C(F)(F)F)c2)CC[C@@]23CCCN2C(=O)CCC[C@@H]13 | -0.3
CN(C)[C@@H]1CCN(c2ccc3c(c2)O[C@@H]2CCN(C2)S3(=O)=O)C1 | -1.4
C/C(=N\NC(=O)Cc1cccn1C)c1ccco1 | 0.0
COc1cccc(CNC[C@H]2O[C@@H](n3ccc(N)nc3=O)[C@H](O)[C@@H]2O)c1OCc1ccc(F)cc1Cl | -1.1
CCN1C(=O)[C@H]2[C@H]3CN=C(SCc4ccc(C)cc4)N3[C@@](Cc3ccccc3)(C(=O)OC)[C@H]2C1=O | 23.7* | TTR inh HuH7=-2.0;TTR up confirm=3.3
Cc1ccc(CC(=O)NCc2ccc(F)cc2)cc1 | -0.1
CCc1cccc(NS(=O)(=O)c2ccc3c(c2)NC(=O)CC(=O)N3)c1 | 0.2
Cc1cn([C@H]2C[C@H](O)[C@@H](CNC(=O)[C@H]3CCC(=O)N3)O2)c(=O)[nH]c1=O | 1.6
Cc1nc(SCC(=O)N2CCN(C(=O)c3cccs3)CC2)c2c(C)c(C)sc2n1 | -2.2
COC(=O)[C@]12C[C@H](CC(=O)NCc3cccc4ccccc34)C(=O)N(Cc3ccc(Cl)cc3Cl)C1=C[C@H](C(C)C)O[C@@H]2C1CC1 | 0.5
CCOC(=O)[C@@]12CCC3=C1N(CCC3)C(=O)[C@H](CC(=O)NCCCN1CCCC1=O)C2 | 4.2
CCCc1cc(=O)c2ccc(OCC(C)=O)cc2o1 | 0.2
COc1ccc2nc(NC(=O)CSc3ccccc3)sc2c1 | -1.0
O=C(Nc1cccc(C(F)(F)F)c1)c1ccc(-c2ccc(F)c(F)c2)c2ccoc12 | 0.2
Cc1ccc(NCN2C(=O)C3CC=C(Cl)CC3C2=O)cc1 (stereo not given) | -0.2
c1ccc(-c2ncnc3ccccc23)cc1 | -0.9
COc1cc(CC(=O)C(=O)O)oc(=O)c1 | 0.0

Screens deposited in PubChem BioAssay by The Scripps Research Institute Molecular Screening Center.
